# From PubChem BioAssay (NCI)
# Compounds without any hit were thinned out: in the full panel of roughly 83,000, 20% have a hit.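 Compound tested at a single concentration for 48 hours in 96-well plates; a percent growth value below 10 was scored as active.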 The source made the active and inactive calls.
# System: HL-60(TB) leukemia
# Experiment: NCI-60 one-dose screen, 48 h (100 = growth as untreated, 0 = no growth, -100 = all killed)
# Conditions: 10 µM unless noted
row,SMILES,growth
1,CCCOC(=O)C(O)c1ccccc1 (centres undefined),113% (inactive)
2,CCc1cc(Cc2cc(CC)cc(C(C)(C)C)c2O)c(O)c(C(C)(C)C)c1,58.1% (inactive)
3,CCN(CC)c1ccc(-c2cc(-c3cc(OC)c(OC)c(OC)c3)nc(N3CCC(O)CC3)c2C#N)cc1,-14.1% (active)
4,COC(=O)c1cccc([N+](=O)[O-])c1,121% (inactive)
5,COc1ccc(-c2nn(-c3ccccc3)cc2/C=C/C(=O)NNC(=O)Nc2ccc(C)cc2)cc1,90.5% (inactive)
6,C/C(=C\CCc1ccoc1)CC/C=C(\C)CCCN1CCOCC1,35.5% (inactive)
7,CS(=O)(=O)N(c1cc(-c2ccc3ncnc(Nc4ccc(F)c(Cl)c4)c3c2)cnc1Cl)S(C)(=O)=O,20.4% (inactive)
8,CCN(CC)c1ccc2nc3ccc(N=Nc4ccc(O)cc4)cc3[n+](-c3ccccc3)c2c1,21.8% (inactive)
9,CCCCC(CCCCCC(CCCC)NCc1ccc2c(c1)OCO2)NCc1ccc2c(c1)OCO2 (centres undefined),-76.6% (active)
10,C=CCC(CCC(CC=C)C(=O)OCC)C(=O)OCC (centres undefined),99.8% (inactive)
11,Oc1c(Cl)cc(Cl)c2ccc(CN3CCNCC3)nc12,44.1% (inactive)
12,CCN(c1cc(-c2ccc(CN3CCC(/C=C/S(=O)(=O)c4ccccc4)CC3)cc2)cc(C(=O)NCc2c(C)cc(C)[nH]c2=O)c1C)C1CCOCC1,23.4% (inactive)
13,O=c1[nH]c(=O)n(C2CC(O)C(CO)O2)cc1C(F)(F)F (centres undefined),-22.2% (active)
14,CCOC(=O)C#Cc1c(C(=O)OCC)nnn1[C@@H]1O[C@H](COC(C)=O)[C@@H](OC(C)=O)[C@H]1OC(C)=O,74% (inactive)
15,Cc1csc(NC(c2ccccc2)c2c(C)nc3ccccn23)n1 (centres undefined),111% (inactive)
16,CCCCCC#CC1OC23CCCCC2C(C#N)(C(=N)O3)C1(C#N)C#N (centres undefined),81% (inactive)
17,CCN1C2=C(SC(=S)C1=C1SC(C(=O)OC)=C(C(=O)OC)S1)SC(=Nc1ccc(OC)cc1)C2=O,26% (inactive)
18,N#Cc1c(-c2ccccc2)c(C#N)c2c(C#N)c(N)nn2c1N,-17.2% (active)
19,C=CCN(/C=C1/C(=O)O[C@H](COC)[C@@]2(C)C1=C(O)C(=O)C1=C2[C@H](OC(C)=O)C[C@]2(C)C(=O)CC[C@@H]12)CC=C,5.66% (active)
20,O=c1oc2ccc(I)cc2c(=O)n1-c1ccc(I)cc1F,-49.1% (active)

row,SMILES,growth
1,O=C(O)c1cn(C2CC2)c2cc(N3CCN(C(=O)/C=C/c4ccc(Cl)cc4)CC3)c(F)cc2c1=O,60.4% (inactive)
2,CC1=C2[C@@H](CC1)[C@]1(C)O[C@@](C(C)C)(C[C@H]1OC(=O)[C@H](C)O)[C@H]2OC(=O)/C=C/c1ccccc1,89.1% (inactive)
3,COC1CC(OC(=O)c2ccc([N+](=O)[O-])cc2)C(COC(=O)c2ccc([N+](=O)[O-])cc2)O1 (centres undefined),97% (inactive)
4,COc1cc(-c2csc(NC(=O)Nc3ccc(C(F)(F)F)cc3)n2)cc(OC)c1OC,-13.8% (active)
5,CCOC(C)=N,78.7% (inactive)
6,Cc1ccc(F)cc1NC(=O)c1cc(Cl)ccc1Nc1ccccc1,51.6% (inactive)
7,CCN(CC)c1ccc(/C=N/NC(=O)C[N+](C)(C)C)cc1,35.5% (inactive)
8,CC(C)c1nc(N(C)S(C)(=O)=O)nc(-c2ccc(F)cc2)c1/C=C/C(=O)C[C@@H](O)CC(=O)O,106% (inactive)
9,Cc1ccccc1N=C(N)Nc1ccccc1C (tested in a mixture with another compound),-25% (active)
10,Cc1nc(Nc2ccc(Cl)cc2)c2cnn(-c3ccccc3)c2n1,102% (inactive)
11,N#Cc1c(N)nc2c(c1N)C(c1ccc(F)cc1)c1ccc(N)cc1O2 (centres undefined),110% (inactive)
12,CCCC1C(C(=O)OCC)=C(N)Oc2cc(O)ccc21 (centres undefined),102% (inactive)
13,COC(=O)c1c2c(c(C)[n+]([O-])c1C)C(=O)C(NCc1ccc(F)c(F)c1)=CC2=O,-23.6% (active)
14,O=C1Nc2ccc(F)cc2C12Nc1cc(Cl)ccc1S2 (centres undefined),65.5% (inactive)
15,CN(/C(N)=N/N=C/c1c2ccccc2cc2ccccc12)C1CCCCC1,35.4% (inactive)
16,Cc1[nH]c(-c2nc3ccccc3[nH]2)c(C)c1C(=O)NNc1ccc(Cl)cc1,103% (inactive)
17,Cc1ccc2[nH]c3nc4cccnc4c(C)c3c2c1,83.5% (inactive)
18,Nc1nnc(CSc2nnc3n(Cc4ccccc4)c(=O)c4c5c(sc4n23)CCCC5)s1,76.9% (inactive)
19,COc1c(F)cc(-n2c(C(=O)N3CC(F)C3)cc3cccnc32)cc1F,98.3% (inactive)
